The target of experiment [1] is Estrogen receptor (Homo sapiens) (UniProt P03372). Description: OT_ER_ERaERa_0480: Odyssey Thera (OT) 8-hour HEK293T Protein-Complementation Assay for Estrogen Receptor-alpha/-alpha Homodimer (AID 2283351).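 Further: rise in fluorescence from reassembled reporter fragments on ERα LBD homodimer in nucleus or whole cell.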 Summed up:
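HEK293T cells stably expressing a PCA pair of ER alpha LBD (residues 310-547) were dosed for 8 hours. The gain in fluorescence intensity, nuclear for agonists and whole-cell for antagonists, was measured by laser scanning cytometry against DMSO vehicle.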

In experiment [2] the target is rat Mineralocorticoid Receptor (MR), Nr3c2 (gene 25672) (UniProt P22199). Put plainly: NVS_NR_rMR: NovaScreen (NVS) Nuclear Receptor Binding Assay for rat Mineralocorticoid Receptor (MR) (AID 2283355). In a few lines:
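Primary HTS ran in duplicate at a single 25 uM concentration, with concentration-series follow-up for actives. Receptor source: adrenalectomized rat brain supernatant, cell-free. Radioligand displacement read by scintillation at 24 h, relative to DMSO baseline.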

For experiment [3], the target named is Estrogen receptor (Homo sapiens) + Estrogen receptor beta (Homo sapiens) (UniProt P03372+Q92731). Put plainly: OT_ER_ERaERb_1440: Odyssey Thera (OT) 24-hour HEK293T Protein-Complementation Assay for Estrogen Receptor-alpha/-beta Homodimer (AID 2283356).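 Further: heteromer of ER alpha and ER beta binding domains; hits raise reporter fluorescence and both agonists and antagonists give an increase.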 Summed up: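 Readout: mean fluorescence intensity in nucleus (agonists) or nucleus plus cytoplasm (antagonists), read by laser scanning cytometer after 24 h compound exposure of HEK293T cells carrying ERα/ERβ LBD fragment-complementation constructs; DMSO baseline.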

Experiment [4] deals with Estrogen receptor beta (Homo sapiens) (UniProt Q92731). Description: OT_ER_ERbERb_0480: Odyssey Thera (OT) 8-hour HEK293T Protein-Complementation Assay for Estrogen Receptor-beta/-beta Homodimer (AID 2283357).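 Further: active means signal gain over DMSO baseline.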 In a few lines:
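ER-beta LBD homodimer PCA stably expressed in HEK293T; 8 h compound exposure, then formaldehyde fixation and Draq5 staining. Gain in nuclear/cytoplasmic fluorescence intensity versus DMSO vehicle, read on laser scanning cytometer.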

The target of experiment [5] is Androgen Receptor/SRC-1 Co-activator, AR (gene 367) (UniProt P10275). Put plainly: OT_AR_ARSRC1_0960: Odyssey Thera (OT) 16-hour HEK293T Protein-Complementation Assay for Androgen Receptor/SRC-1 Co-activator (AID 2283353).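 Further: actives raise the signal above DMSO so potency reflects increased AR and SRC-1 complex.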 Summed up:
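Endpoint is gain-of-signal N/C fluorescence ratio in the 488 nm channel versus DMSO, from at least 400 cells per image, measured 16 h post-dosing. Cells: HEK293T stably carrying split-Venus AR/SRC-1 complementation constructs.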

Experiment [6] has the same target. Put plainly: OT_AR_ARSRC1_0480: Odyssey Thera (OT) 8-hour HEK293T Protein-Complementation Assay for Androgen Receptor/SRC-1 Co-activator (AID 2283354).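 Further: hits raise the complementation signal above DMSO so AC50 marks enhancers.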 In a few lines: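 Reconstituted split-Venus YFP signal from AR–SRC-1 interaction, read by imaging 8 h post-dose in stable HEK293T lines. The 488 nm nucleus-to-cytoplasm ratio (≥400 cells/image) was fitted upward against DMSO.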

Experiment [7] concerns the target Retinoic acid receptor alpha (Homo sapiens) (UniProt P10276). Description: NVS_NR_hRARa_Agonist: NovaScreen (NVS) Nuclear Receptor Binding Assay for human Retinoic Acid Alpha Receptor Agonism (RAR) (AID 2283361). Summed up: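 Agonist-mode TR-FRET binding format using extracted protein, measured at 2 h post-dosing. Initial duplicate single-point screen at 25 uM preceded concentration series for actives; activity was normalized to DMSO baseline.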

In experiment [8] the target is human Thyroid Receptor Alpha (TRa), THRA (gene 7067) (UniProt P10827). Put plainly: NVS_NR_hTRa_Antagonist: NovaScreen (NVS) Nuclear Receptor Binding Assay for human Thyroid Receptor Alpha Antagonism (TRa) (AID 2283362).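 Further: activity is loss of signal relative to DMSO baseline.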 Summed up: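 AlphaLISA chemiluminescent immunoassay readout, taken 1 h post-dosing in a cell-free system with extracted protein. Activity was scored as signal loss against DMSO negative control, from duplicate single-concentration (25 uM) testing followed by concentration-response follow-up.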

Experiment [9] deals with human Peroxisome Proliferator-activated Receptor alpha (PPARa), PPARA (gene 5465) (UniProt Q07869). Description: NVS_NR_hPPARa: NovaScreen (NVS) Nuclear Receptor Binding Assay for human Peroxisome Proliferator-activated Receptor alpha (PPARa) (AID 2283359).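 Further: activity means loss of TR-FRET signal versus DMSO baseline.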 Summed up:
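Loss of TR-FRET binding signal relative to DMSO was measured 1 h after chemical addition to extracted receptor protein. Chemicals were first tested in duplicate at 25 uM, and actives were followed up in concentration series.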

Experiment [10] addresses Retinoic acid receptor alpha (Homo sapiens) (UniProt P10276). Put plainly: NVS_NR_hRAR_Antagonist: NovaScreen (NVS) Nuclear Receptor Binding Assay for human Retinoic Acid Alpha Receptor Antagonism (RAR) (AID 2283358). Summed up: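 RARalpha antagonism was read by TR-FRET as loss of binding signal versus DMSO, 2 h after chemical addition, in a biochemical format. Single-concentration duplicates (25 uM) were run first, and actives were retested in concentration series.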

Where “and” joins values, the source holds several entries; their conditions need not be identical. Equal entries are not always repeated. Results filed as inconclusive are left out. The source holds several records for some structures; these can differ, active in one and inactive in another. Calls of active or inactive are those of the source. How the source made its calls: active means hit-call score of the fitted dose curve at least 0.9, where 1 is the maximum; inconclusive means response in the unintended direction; inactive means score below 0.9.

rat Mineralocorticoid Receptor (MR), Nr3c2 (gene 25672), sequence (P22199 whole entry, looked up): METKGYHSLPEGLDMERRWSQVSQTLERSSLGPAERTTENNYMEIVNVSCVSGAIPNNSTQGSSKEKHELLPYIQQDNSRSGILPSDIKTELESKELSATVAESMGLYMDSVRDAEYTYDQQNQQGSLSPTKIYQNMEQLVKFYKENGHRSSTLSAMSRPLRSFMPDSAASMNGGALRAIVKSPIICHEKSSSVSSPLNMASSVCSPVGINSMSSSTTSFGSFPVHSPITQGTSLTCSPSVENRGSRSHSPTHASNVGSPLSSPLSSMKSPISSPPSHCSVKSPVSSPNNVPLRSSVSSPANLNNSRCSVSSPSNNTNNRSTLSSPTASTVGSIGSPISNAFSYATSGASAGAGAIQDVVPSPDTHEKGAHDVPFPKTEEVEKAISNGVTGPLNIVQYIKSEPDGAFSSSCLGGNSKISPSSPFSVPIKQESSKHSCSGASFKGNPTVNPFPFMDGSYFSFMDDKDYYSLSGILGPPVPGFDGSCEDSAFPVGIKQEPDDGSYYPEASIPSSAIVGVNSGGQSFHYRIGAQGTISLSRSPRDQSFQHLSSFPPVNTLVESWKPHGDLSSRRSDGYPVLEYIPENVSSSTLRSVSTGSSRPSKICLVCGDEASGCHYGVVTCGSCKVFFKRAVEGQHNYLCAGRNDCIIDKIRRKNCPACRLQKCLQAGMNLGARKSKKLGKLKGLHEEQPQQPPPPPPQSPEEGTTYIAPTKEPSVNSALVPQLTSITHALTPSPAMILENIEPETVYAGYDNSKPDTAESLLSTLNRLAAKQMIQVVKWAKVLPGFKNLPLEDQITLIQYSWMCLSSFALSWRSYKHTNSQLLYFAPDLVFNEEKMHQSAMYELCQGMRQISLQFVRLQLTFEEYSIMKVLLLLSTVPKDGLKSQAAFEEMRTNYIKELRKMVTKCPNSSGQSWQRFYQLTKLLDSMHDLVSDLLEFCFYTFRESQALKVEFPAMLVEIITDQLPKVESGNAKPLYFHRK
Androgen Receptor/SRC-1 Co-activator, AR (gene 367), sequence (P10275 whole entry, looked up): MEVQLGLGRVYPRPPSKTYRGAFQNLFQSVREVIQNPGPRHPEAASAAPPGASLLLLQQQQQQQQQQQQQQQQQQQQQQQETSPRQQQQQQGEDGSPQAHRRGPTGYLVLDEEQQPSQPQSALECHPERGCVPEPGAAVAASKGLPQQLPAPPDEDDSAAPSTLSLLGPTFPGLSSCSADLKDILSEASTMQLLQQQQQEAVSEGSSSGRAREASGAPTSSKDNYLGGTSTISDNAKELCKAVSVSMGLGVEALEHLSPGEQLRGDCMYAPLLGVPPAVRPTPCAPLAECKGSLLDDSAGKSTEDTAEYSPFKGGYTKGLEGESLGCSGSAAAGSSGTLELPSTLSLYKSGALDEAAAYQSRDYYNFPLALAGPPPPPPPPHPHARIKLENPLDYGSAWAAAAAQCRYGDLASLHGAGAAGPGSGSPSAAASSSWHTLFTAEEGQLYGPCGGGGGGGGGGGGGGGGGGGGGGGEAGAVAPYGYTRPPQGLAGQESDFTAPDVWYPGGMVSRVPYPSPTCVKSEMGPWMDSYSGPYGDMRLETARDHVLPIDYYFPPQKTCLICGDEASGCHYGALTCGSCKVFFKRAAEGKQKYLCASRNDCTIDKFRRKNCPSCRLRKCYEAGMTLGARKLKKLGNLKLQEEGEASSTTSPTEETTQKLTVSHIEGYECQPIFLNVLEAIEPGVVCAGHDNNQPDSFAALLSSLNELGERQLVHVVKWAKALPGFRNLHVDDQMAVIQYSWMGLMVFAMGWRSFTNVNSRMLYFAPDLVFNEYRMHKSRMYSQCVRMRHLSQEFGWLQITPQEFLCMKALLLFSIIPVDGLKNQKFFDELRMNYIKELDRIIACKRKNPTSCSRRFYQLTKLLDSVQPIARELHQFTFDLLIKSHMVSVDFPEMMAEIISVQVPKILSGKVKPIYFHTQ
Retinoic acid receptor alpha (Homo sapiens), sequence (P10276 whole entry, looked up): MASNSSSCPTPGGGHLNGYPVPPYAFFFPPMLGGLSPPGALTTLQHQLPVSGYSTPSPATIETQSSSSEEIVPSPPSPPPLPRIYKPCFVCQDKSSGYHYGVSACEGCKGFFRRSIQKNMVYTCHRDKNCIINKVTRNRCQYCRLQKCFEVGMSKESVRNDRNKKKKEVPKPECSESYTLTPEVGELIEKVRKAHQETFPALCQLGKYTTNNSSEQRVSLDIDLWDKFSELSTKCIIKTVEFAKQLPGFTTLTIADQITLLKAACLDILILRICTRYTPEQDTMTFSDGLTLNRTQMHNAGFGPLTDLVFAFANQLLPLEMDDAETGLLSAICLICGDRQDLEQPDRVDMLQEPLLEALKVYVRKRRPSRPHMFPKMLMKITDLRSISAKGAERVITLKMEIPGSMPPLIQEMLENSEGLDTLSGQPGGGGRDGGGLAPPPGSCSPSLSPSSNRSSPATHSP
Estrogen receptor beta (Homo sapiens), sequence (Q92731 whole entry, looked up, the tested form may be a part): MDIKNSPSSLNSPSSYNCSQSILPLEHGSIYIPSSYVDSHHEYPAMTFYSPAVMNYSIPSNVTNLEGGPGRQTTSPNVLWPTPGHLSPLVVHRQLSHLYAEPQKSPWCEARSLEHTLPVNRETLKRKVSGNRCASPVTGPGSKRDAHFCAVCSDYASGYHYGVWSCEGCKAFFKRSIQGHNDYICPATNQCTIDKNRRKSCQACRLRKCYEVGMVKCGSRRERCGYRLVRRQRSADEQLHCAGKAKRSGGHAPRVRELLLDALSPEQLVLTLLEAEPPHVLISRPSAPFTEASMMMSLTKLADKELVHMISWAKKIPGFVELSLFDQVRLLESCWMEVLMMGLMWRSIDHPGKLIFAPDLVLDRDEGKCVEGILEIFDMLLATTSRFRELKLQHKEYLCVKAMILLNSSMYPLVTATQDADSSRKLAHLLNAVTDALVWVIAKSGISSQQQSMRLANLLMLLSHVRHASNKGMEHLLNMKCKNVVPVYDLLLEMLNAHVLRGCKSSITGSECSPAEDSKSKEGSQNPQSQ
human Thyroid Receptor Alpha (TRa), THRA (gene 7067), sequence (P10827 whole entry, looked up): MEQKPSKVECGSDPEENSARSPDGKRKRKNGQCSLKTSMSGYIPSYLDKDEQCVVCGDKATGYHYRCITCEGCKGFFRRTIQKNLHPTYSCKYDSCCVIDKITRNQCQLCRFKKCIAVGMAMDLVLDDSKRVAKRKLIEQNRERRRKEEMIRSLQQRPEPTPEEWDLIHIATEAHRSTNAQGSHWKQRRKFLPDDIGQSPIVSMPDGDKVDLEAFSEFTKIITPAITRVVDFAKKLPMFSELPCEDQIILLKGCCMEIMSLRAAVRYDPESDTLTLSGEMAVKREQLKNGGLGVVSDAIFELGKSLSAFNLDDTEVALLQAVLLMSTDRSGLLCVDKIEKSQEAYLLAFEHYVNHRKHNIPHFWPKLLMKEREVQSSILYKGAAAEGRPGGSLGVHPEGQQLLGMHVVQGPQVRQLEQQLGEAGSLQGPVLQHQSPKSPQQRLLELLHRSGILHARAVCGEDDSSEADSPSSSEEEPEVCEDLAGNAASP
Estrogen receptor (Homo sapiens), sequence (P03372 whole entry, looked up, the tested form may be a part): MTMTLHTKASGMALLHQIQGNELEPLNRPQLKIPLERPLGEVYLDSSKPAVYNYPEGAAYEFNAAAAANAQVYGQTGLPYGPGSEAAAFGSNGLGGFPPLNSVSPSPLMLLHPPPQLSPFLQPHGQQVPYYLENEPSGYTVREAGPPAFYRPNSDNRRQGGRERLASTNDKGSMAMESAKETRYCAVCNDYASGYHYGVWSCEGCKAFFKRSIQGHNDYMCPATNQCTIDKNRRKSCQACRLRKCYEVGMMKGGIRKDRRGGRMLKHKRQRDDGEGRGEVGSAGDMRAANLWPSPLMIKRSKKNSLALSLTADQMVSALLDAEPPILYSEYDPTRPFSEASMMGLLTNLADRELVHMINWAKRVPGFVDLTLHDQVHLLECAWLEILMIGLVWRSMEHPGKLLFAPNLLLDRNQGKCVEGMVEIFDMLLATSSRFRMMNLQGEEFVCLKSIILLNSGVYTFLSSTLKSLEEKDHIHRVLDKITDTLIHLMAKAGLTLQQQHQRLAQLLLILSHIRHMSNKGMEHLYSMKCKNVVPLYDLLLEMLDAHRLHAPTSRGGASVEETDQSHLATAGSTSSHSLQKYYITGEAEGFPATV
Estrogen receptor (Homo sapiens) + Estrogen receptor beta (Homo sapiens), sequence (P03372 whole entry, looked up, the tested form may be a part): as above
Estrogen receptor (Homo sapiens) + Estrogen receptor beta (Homo sapiens), sequence (Q92731 whole entry, looked up, the tested form may be a part): as the sequence (Q92731 whole entry, looked up, the tested form may be a part) above
human Peroxisome Proliferator-activated Receptor alpha (PPARa), PPARA (gene 5465), sequence (Q07869 whole entry, looked up): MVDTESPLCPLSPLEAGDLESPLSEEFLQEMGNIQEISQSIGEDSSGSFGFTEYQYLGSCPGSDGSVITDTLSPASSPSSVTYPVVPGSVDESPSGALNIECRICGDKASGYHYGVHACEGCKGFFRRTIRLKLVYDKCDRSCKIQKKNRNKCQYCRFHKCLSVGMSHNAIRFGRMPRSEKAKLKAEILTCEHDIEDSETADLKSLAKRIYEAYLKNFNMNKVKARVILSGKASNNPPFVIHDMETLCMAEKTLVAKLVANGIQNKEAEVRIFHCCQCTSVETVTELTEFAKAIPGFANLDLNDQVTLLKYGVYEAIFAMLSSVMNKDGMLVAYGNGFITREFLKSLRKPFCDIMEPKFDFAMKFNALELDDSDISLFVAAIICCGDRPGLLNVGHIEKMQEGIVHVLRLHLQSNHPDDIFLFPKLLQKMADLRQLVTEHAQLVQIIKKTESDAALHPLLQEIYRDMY

Turning to `O=[N+]([O-])c1ccc(O)cc1`, in [1], the result was inactive.
For `C[C@@H]1C[C@H]2[C@@H]3CCC4=CC(=O)C=C[C@]4(C)[C@@]3(F)[C@@H](O)C[C@]2(C)[C@@]1(O)C(=O)COP(=O)(O)O`, the compound was called inactive in experiment [1], in experiment [3] and in [4]. The AC50 in experiment [2] was 8.69 nM (active) and 2.18 nM (active) and 33.9 nM (active).
For the compound `Oc1cc2ccccc2c2ccccc12`, the compound was called inactive in experiment [1], in experiment [3] and in [4]. Moreover, the values for the concentration at half-maximal activity (AC50) in [5] and in experiment [6] were 7.07 µM (active) and 8.63 µM (active), respectively.
Take `CCCCC(CC)COC(=O)CCCCC(=O)OCc1ccccc1` (stereo not drawn): the result in experiment [1], in [3] and in experiment [4] was inactive.
For `CCCCOCCO`, in experiment [1], the compound was called inactive.
In the case of `CCC(C)(C)C1CCC(O)CC1` (stereo not drawn), in [1], the AC50 was 59.3 µM (active) and the result was inactive.
Consider `Cc1ccc(S(=O)(=O)O)c(C)c1`, for which, in experiment [1], the result was inactive.
As to `CC(=O)CC(C)(C)O`, the result in [1], in [5], in [6], in [3] and in experiment [4] was inactive.
In the case of `C#C[C@]1(O)CC[C@H]2[C@@H]3CCC4=CC(=O)CC[C@@H]4[C@H]3CC[C@@]21C`, the compound was called inactive in experiment [1], in [3], in experiment [4], in experiment [7] and in [8]. The AC50 in experiment [2] is 500 nM (active); in experiment [4], 25.7 µM (active) and 31.6 µM (active) and 17.8 µM (active).
As to `O=C(OCCOCCOC(=O)c1ccccc1)c1ccccc1`, the compound was classed as inactive in [1].
As to `O=C(O)c1ccccc1C(c1ccc(O)cc1)c1ccc(O)cc1`, the result in experiment [1], in [5], in experiment [6], in experiment [3] and in experiment [4] was inactive.
With `Cc1cc(CCN2CCN(c3nsc4ccccc34)CC2)cc2c1NC(=O)CC2(C)C`, the outcome in experiment [1], in [3] and in [4] was inactive. Moreover, the AC50 in experiment [5] was 12.6 µM (active); in experiment [6] it was 15.4 µM (active).
`COCC(C)O` (stereo not drawn): the compound was called inactive in experiment [1] and in [2].
In the case of `OC1CCCCC1`, the result in [1] was inactive.
As for `OC1CCC(C2CCCCC2)CC1` (stereo not drawn), the AC50 in experiment [1] is 81.9 µM (active); in [3], 60.7 µM (active) and 64.1 µM (active) and 59.4 µM (active); in experiment [4], 25.6 µM (active) and 31.9 µM (active) and 26.9 µM (active). Also, the result in experiment [1], in experiment [3], in experiment [4], in experiment [9] and in experiment [7] was inactive.
For `Oc1cccc(O)c1`, the compound was called inactive in experiment [1] and in [4]. For the same compound, the AC50 in experiment [3] was 32.1 µM (active).
Turning to `CC(C)(C)c1cccc(C(C)(C)C)c1O`, the compound was classed as inactive in experiment [1].
Consider `CCCCCCCCC(=O)O`, for which the outcome in [1] and in experiment [3] was inactive.
In the case of `CCc1nn(C2CCCCC2)c2cc(C3(C#N)CCC(C(=O)O)CC3)ccc12` (stereo not drawn), the compound was classed as inactive in experiment [1], in experiment [3] and in experiment [4].
As for `CC(O)CO` (stereo not drawn), in experiment [1], the result was inactive.
The same measure, in the same setting: as for `CC(O)C(=O)O` (stereo not drawn), the entry is “inactive”.
`OCCC(F)(F)C(F)(F)C(F)(F)C(F)(F)C(F)(F)C(F)(F)F`: the compound was classed as inactive in experiment [1], in experiment [3] and in [4].
As for `CC(C)(C)CC(C)(C)c1ccc(O)c(-n2nc3ccccc3n2)c1`, the result in [1], in [3] and in experiment [4] was inactive.
As for `CN1CCN(c2ccccc2/C=C2\SCCN(c3ccc(Cl)c(Cl)c3)C2=O)CC1`, the call in experiment [1] and in experiment [4] was inactive.
As to `CC(=O)NC1(c2cccc(F)c2)CCN(CC[C@@]2(c3ccc(Cl)c(Cl)c3)CN(c3ccccc3)C(=O)CO2)CC1`, the result in experiment [1] was inactive. Besides, the AC50 in experiment [8] is 20.8 µM (active).
Consider `CCC(=C(c1ccc(O)cc1)c1ccc(OCCN(C)C)cc1)c1ccccc1`, for which the half-maximal activity concentration (AC50) in experiment [5] is 19.8 µM (active) and 20.2 µM (active) and 19.2 µM (active); in experiment [6] it was 46.8 µM (active) and 46.2 µM (active) and 46.6 µM (active). Besides, the outcome in experiment [5], in experiment [6], in experiment [2], in [9] and in experiment [8] was inactive.
Take `COc1ccc([N+](=O)[O-])cc1N`: the result in experiment [1], in [3] and in experiment [4] was inactive.
As to `CCCCCCCCCCCCCC[N+](C)(C)C`, in experiment [1], the outcome was inactive. The AC50 in [10] was 28.3 µM (active).
As to `O=c1c(-c2ccc(O)cc2)coc2cc(O)ccc12`, the compound was called inactive in [5], in experiment [6] and in experiment [7]. The half-maximal activity concentration (AC50) in experiment [7] is 1.06 µM (active) and 6.6 µM (active).

For orientation: AC50 means the midpoint of the concentration-response curve, whichever way the signal moves.

These data come from PubChem BioAssay (EPA / NIEHS).
